Source: PubChem BioAssay AID651650 (Sanford-Burnham Center for Chemical Genomics, 2012)

molecular target: Neuropilin-1 (Homo sapiens) (UniProt O14786); experiment: NRP-1 b1b2 CendR peptide binding inhibitors, dose response, biochemical, FP and AlphaScreen panel (AID 651650); conditions: NRP-1 b1b2 / RPARPAR peptide binding, FP or AlphaScreen; run 1, at 100 µM (top of the series)
Sequence (O14786 whole entry, looked up): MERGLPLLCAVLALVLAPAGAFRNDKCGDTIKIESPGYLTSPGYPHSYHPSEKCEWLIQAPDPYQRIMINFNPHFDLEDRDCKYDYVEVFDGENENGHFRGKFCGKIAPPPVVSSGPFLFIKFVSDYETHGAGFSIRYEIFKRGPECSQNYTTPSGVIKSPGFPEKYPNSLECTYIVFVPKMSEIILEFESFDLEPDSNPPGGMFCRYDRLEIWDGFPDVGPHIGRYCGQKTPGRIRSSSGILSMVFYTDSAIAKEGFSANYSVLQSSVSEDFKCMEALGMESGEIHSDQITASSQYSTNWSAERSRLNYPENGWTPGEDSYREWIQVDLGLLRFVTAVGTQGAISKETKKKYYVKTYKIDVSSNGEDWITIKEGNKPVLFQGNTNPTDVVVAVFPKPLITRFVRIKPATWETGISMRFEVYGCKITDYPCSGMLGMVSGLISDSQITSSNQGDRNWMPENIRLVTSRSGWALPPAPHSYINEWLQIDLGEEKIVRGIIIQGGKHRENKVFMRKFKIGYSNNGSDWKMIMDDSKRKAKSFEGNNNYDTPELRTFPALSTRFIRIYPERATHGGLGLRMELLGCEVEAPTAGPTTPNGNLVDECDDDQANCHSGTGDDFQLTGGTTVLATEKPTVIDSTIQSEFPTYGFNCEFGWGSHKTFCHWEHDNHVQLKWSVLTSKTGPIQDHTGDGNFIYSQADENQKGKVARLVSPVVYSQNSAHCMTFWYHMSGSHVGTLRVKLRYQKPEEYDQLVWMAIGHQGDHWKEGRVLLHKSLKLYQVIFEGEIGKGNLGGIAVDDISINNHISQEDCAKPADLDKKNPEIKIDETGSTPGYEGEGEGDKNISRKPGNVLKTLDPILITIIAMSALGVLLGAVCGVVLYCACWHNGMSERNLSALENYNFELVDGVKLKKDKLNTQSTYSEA

Row | Compound | inhibition
1 | O=C(NNC(=O)c1csc(N2CCOCC2)n1)c1ccc(=O)[nH]c1 | 39.8%
2 | O=C(NCCCN1CCCC(O)C1)c1cc(COc2ccc(F)cc2F)on1 (stereo not drawn) | 50.2%
3 | O=C(NCc1ccccc1)c1cccc(S(=O)(=O)N2CCCCC2)c1 | 61.2%
4 | CC1(C)c2ccccc2C(=O)c2ccccc21 | -7.21%
5 | CC(CN1CCOCC1)OC(=O)c1ccc2c(c1)OCCO2 (stereo not drawn) | 19.2%
6 | COC(=O)c1ccc(Cn2nnc3c(=O)[nH]c(C4CCCN(S(=O)(=O)c5cccc(Cl)c5)C4)nc32)cc1 (stereo not drawn) | 35.3%
7 | Cc1csc(NC(C)c2nc3cc(C(F)(F)F)ccc3n2CCOCCO)n1 (stereo not drawn) | 20%
8 | O=C(COC(=O)c1ccccn1)c1ccc([N+](=O)[O-])cc1 | 66.4%
9 | COC(=O)N[C@@H]1C[C@H]2[C@@H]3CC[C@H]4C[C@@H](OC)CC[C@]4(C)[C@H]3CC[C@]12C | 57.8%
10 | O=C(CSc1nnc(CNC(=O)C23CC4CC(CC(C4)C2)C3)n1-c1ccccc1)Nc1ccc(F)cc1 | 4.39%
11 | O=C(O)CCSc1nnc(COc2cccc3cccnc23)n1-c1ccccc1 | 52.3%
12 | Nc1cc(S(=O)(=O)O)cc([N+](=O)[O-])c1O | 74.8%
13 | O=Cc1ccc(-c2ccccc2C(=O)O)o1 | 51.8%
14 | Cc1nc(Nc2ccc(S(N)(=O)=O)cc2)oc1C | 60.3%
15 | CNC(=O)NC(=O)C(C)OC(=O)c1c(C)noc1C (stereo not drawn) | 49.1%
16 | CCOC(=O)Cn1c(=O)n(Cc2ccco2)c(=O)c2ccc(C(=O)NC3CCCC3)cc21 | 61%
17 | O=C(c1ccccn1)N1CCN(S(=O)(=O)c2ccccc2)CC1 | 80.9%
18 | CCCCOC(=O)c1ccc(NS(=O)(=O)c2cc(-c3nnnn3CC)ccc2OC)cc1 | 44.5%
19 | COC(=O)C1N[C@@H]([C@@H](NC(=O)COc2ccccc2)C(=O)NCc2ccccc2)SC1(C)C (stereo partly drawn) | 18.2%

Row | Compound | inhibition
20 | O=C(CSc1nc2ccc(Cl)cc2[nH]1)NCCc1ccccc1 | 18.8%
21 | O=C1CCC/C=C\C[C@@H](CC(=O)N(CCO)Cc2ccccc2)C(=O)N2CCC[C@H]2CO1 | -2.11%
22 | O=c1ccsn1Cc1ccccc1 | 11.6%
23 | COc1cc(CN2C[C@@H](CO)O[C@@H](n3cnc4c(N5CCN(c6ccccc6)CC5)ncnc43)C2)cc(OC)c1OC | 52.8%
24 | CCOc1ccccc1C1CC(=O)NC2=C1C(=O)CC(C)(C)C2 (stereo not drawn) | 32%
25 | CCC1=C(OC(=O)N(CC)CC)N2C(=O)OC(=NCC3CC3)[C@]2(Cc2ccccc2)[C@H]2C1=CC[C@H]1C(=O)N(C)C(=O)[C@H]12 | -6.33%
26 | COCCNC(=S)N(CCc1c(C)[nH]c2ccc(F)cc12)Cc1cccs1 | 34.4%
27 | CC(C)c1ccc(S(=O)(=O)N2CCN(C(=O)CN3C(=O)c4ccccc4C3=O)CC2)cc1 | 64.7%
28 | COc1ccc(S(=O)(=O)N2CCCCC2)cc1NC(=O)c1c(F)cccc1Cl | 37.3%
29 | CCOc1cc(C(=O)NCCN2CCOCC2)cc(OCC)c1OCC | 23.9%
30 | C=C1C[C@@]23CCC4[C@@](C)(CCC[C@@]4(C)C(=O)O)C2CC[C@]1(O)C3 (stereo partly drawn) | 63.6%
31 | CCC(=O)Nc1cc2c3c(c1)CCC(=O)N3CCC2 | 101%
32 | CCc1onc(C)c1C(=O)Nc1cc(C)ccc1OC | 95.6%
33 | COc1ccncc1-c1csc(C(O)c2ccccc2)n1 (stereo not drawn) | 3.78%
34 | O=C(COc1ccc(Br)cc1CO)Nc1ccc(F)cc1 | -9.04%
35 | Cc1cc2c(cc1C)NC(c1nc3ccccc3[nH]1)C1=C(CC(C)(C)CC1=O)N2 (stereo not drawn) | 20.6%
36 | CCOc1ccc(-n2c(Cc3cc(=O)[nH]c(=O)[nH]3)nnc2SC(C)C)cc1 | 59.6%
37 | CC(=O)C(=Cc1ccc(Cl)cc1)C(=O)c1ccccc1 | 27.1%
38 | N#CC(C#N)=Cc1cc2ccccc2nc1N1CCCCC1 | -3.26%
